High-throughput results deposited in PubChem BioAssay by NMMLSC.
RGS8-Gao: modulates binding of RGS8 to human Galphao | AID 1423 | P09471 | response (percent of control binding), % at 10 µM | multiplexed bead flow cytometry; actives lie on both sides | actives 0.34% (n = 220,000); in the data active = response below about 60% or above about 140%; inactive = in between;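 also: Galphao activated as the GDP aluminium fluoride complex binding bead-coupled RGS8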
Target sequence (P09471 whole entry, looked up): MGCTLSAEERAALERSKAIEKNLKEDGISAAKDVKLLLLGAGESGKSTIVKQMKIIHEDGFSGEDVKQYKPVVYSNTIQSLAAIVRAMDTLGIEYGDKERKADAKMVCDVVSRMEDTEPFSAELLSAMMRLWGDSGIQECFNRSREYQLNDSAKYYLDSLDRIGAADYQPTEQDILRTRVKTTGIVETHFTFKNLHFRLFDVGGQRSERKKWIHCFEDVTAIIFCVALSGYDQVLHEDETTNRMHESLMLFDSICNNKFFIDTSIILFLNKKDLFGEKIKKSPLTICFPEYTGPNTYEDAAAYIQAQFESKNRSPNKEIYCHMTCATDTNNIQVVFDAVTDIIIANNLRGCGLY
RGS4-Gao reg: human RGS4-Galphao interaction regulation | P09471 | Multiplexed bead flow cytometry, RGS4-Galphao binding; actives lie on both sides | binding response (% of control), % at 10 µM | actives 0.33% (n = 220,000); in the data active = binding response below about 49% or above about 150%; inactive = in between;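 also: fluorescent Galphao activated with aluminum fluoride binding bead-coupled RGS4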
RGS16-Gao: regulators of human RGS16-Galphao interaction | AID 1441 | binding response (% of control), % at 10 µM | bead-based flow cytometry RGS16-Galphao binding, fluorescence; actives lie on both sides | actives 0.38% (n = 220,000) | O15492+P09471;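 also: Galphao activated by GDP with aluminum fluoride before binding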
Target sequence (O15492 whole entry, looked up): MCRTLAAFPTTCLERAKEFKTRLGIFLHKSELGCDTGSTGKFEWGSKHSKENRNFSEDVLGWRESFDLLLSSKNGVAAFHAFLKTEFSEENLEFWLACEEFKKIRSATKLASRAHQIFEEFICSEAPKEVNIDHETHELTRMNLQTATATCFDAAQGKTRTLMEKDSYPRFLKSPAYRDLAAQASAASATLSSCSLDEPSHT
Target sequence (P09471 whole entry, looked up): as the sequence (P09471 whole entry, looked up) above
GSH bead fluor: GSH bead compound fluorescence profile; GSH beads flow cytometry, compound fluorescence 488/530 nm; hits give high values; fluorescence (KMESF) at 10 µM; actives 0.25% (n = 190,000); AID 1776; in the data active = fluorescence above about 89;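 also: glutathione beads carrying GST-tagged Bcl family fusion proteins plus one bare bead set; values are compound well signal with DMSO vehicle wells as background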
RGS7-Gao: human RGS7-Galphao interaction regulation. binding response (% of control), % at 10 µM. actives 0.35% (n = 220,000). Multiplexed bead flow cytometry, RGS7-Galphao binding; actives lie on both sides; in the data active = binding response below about 49% or above about 150%; inconclusive = no clear call, values can overlap the other calls; inactive = in between;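 also: fluorescent Galphao held in activated GDP-AlF4 state binding bead-coupled RGS7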
Avidin fluor: avidin bead compound fluorescence profile; fluorescence (KMESF) at 10 µM; actives 0.38% (n = 220,000); Avidin beads, compound fluorescence 488/530 nm, flow cytometry; hits give high values; in the data active = fluorescence above about 47
RGS-Gao: modulates binding between human RGS4 and Galphao; shares compounds with RGS16-Gao; multiplexed bead flow cytometry, RGS–Galpha-o binding; RGS4–Galpha-o binding response, % at 10 µM; actives 99% (n = 1,600);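 also: fluorescently labeled Galpha-o bound to GDP with aluminium fluoride binding biotinylated RGS beads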
Avidin counter: counter-screen: compounds disrupting biotin binding to avidin beads; inhibition, % at 10 µM; 1,700 tested, under 10 active; AID 1783; shares compounds with RGS16-Gao; streptavidin beads, fluorescein-biotin binding, flow cytometry;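 active = inhibition above 50%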;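 also: median green fluorescence of gated singlet beads compared with DMSO control wells; 0% = DMSO wells and 100% = complete loss of bead fluorescence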
RGS8-Gao single: RGS8-Galphao interaction regulation, single point confirmation. actives 3% (n = 1,700). binding response (% of control), % at 10 µM. bead-based flow cytometry RGS8-Galphao binding, fluorescence; actives lie on both sides. shares compounds with RGS16-Gao. AID 1836; in the data active = binding response below about 72% or above about 130%; inactive = in between;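 also: Galphao activated as GDP AlF4 complex before binding bead RGS8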
RGS7-Gao single: confirmation of regulators of human RGS7-Galphao interaction | shares compounds with RGS16-Gao | bead-based flow cytometry RGS7-Galphao binding; actives lie on both sides | response (percent of control binding), % at 10 µM | actives 7.8% (n = 1,700) | AID 1837; in the data active = response below about 75% or above about 130%; inactive = in between;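 also: fluorescent Galphao activated with GDP and aluminum fluoride binding bead-coupled RGS7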
RGS16-Gao single: confirmation of regulators of human RGS16-Galphao interaction; shares compounds with RGS16-Gao; actives 4% (n = 1,700); response (% of control binding), % at 10 µM; bead-based flow cytometry, RGS16-Galphao binding; actives lie on both sides; AID 1838; in the data active = response below about 74% or above about 130%; inactive = in between;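 also: Galphao activated as the GDP aluminium fluoride complex binding bead-coupled RGS16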
RGS4-Gao single: confirmation of regulators of human RGS4-Galphao interaction; shares compounds with RGS16-Gao; RGS4-Galphao binding, multiplexed bead flow cytometry; actives lie on both sides; binding response (% of control), % at 10 µM; actives 4% (n = 1,700); in the data active = binding response below about 74% or above about 130%; inactive = in between
RGS19-Gao single: confirmation of regulators of human RGS19-Galphao interaction. shares compounds with RGS16-Gao. bead-based flow cytometry RGS19-Galphao binding; actives lie on both sides. response (percent of control binding), % at 10 µM. actives 5% (n = 1,700). AID 1841; in the data active = response below about 50% or above about 160%; inactive = in between;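 also: 100% = no compound control and 0% = blank background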
* marks the source's active call; other numbers are inactive results; u = inconclusive; x = not tested or not shown; [ ] = another dose, or the depositor's remark. Only some compounds are listed: those with a hit (about 1.2% of all), similar ones and a draw of the others. Unless noted, no rule for the calls is given here.

SMILES	RGS8-Gao	RGS4-Gao reg	RGS16-Gao	GSH bead fluor	RGS7-Gao	Avidin fluor	Avidin counter	RGS8-Gao single	RGS7-Gao single	RGS16-Gao single	RGS4-Gao single	RGS19-Gao single	others
O=C(COc1ccc2c(c1)OCO2)NC12CC3CC(CC(C3)C1)C2	101	104	104	25	117	27	x	x	x	x	x	x
CC1(C)CC(=O)C=C(NNC(=O)c2ccccc2)C1	14*	4.6*	8.0*	21	9.9*	-2	-1	103	103	103	103	96
Cc1ccc(-n2c(N)c(C(=O)N3CCOCC3)sc2=S)cc1	146*[activator]	120	228	21	120	13	x	x	x	x	x	x	RGS-Gao=120*
CCOC(=O)c1ccc[n+](CC(=O)c2ccc(OC)cc2)c1	101	99	106	10	105	5	x	x	x	x	x	x
CC(CCc1ccccc1)NC(=O)C1CCN(S(=O)(=O)N2CCOCC2)CC1 (configuration not stated)	160*[activator]	180*[activator]	165	24	167*[activator]	11	2	101	97	100	100	99
S=C(N/N=C/c1ccc2c(c1)OCO2)NC1CC2CCC1C2 (configuration not stated)	102	101	102	x	u	3	x	x	x	x	x	x
COc1ccc(S(=O)(=O)N(CC(=O)N2CCOCC2)Cc2ccccc2)cc1	98	119	119	10	217*[activator]	230*	1	98	99	97	98	101	RGS-Gao=119*
COc1ccc(/C(N)=N/OC(=O)CCCc2ccccc2)cc1OC	96	98	90	6	101	2	x	x	x	x	x	x
CCCC[n+]1ccn(-c2nc3ccccc3nc2[N-]S(=O)(=O)c2ccccc2)c1	101	134	172	40	x	x	0	101	99	102	99	93
COC(=O)c1cccc(NC(=O)c2nn(C(C)C)c(=O)c3ccccc23)c1	99	104	99	11	99	8	x	x	x	x	x	x
C#CC(CC)(CC)NC(=S)Nc1ccc(S(N)(=O)=O)cc1	103	102	110	9	105	15	x	x	x	x	x	x
CS(=O)(=O)Nc1ccc(C(=O)NCCC2=CCCCC2)cc1	x	x	x	38	x	x	-2	102	105	102	101	101
CCOc1ccc(NC(=O)Cn2sc3nc(C)cc(C)c3c2=O)cc1	82	98	41	x	u	3	x	x	x	x	x	x
O=[N+]([O-])c1cc(Cl)cc(/C=N/Nc2nc3ccccc3s2)c1O	104	99	102	26	102	12	x	x	x	x	x	x
COc1cc2c(cc1OC)C(C1C(=O)CC(C)(C)CC1=O)N(C(=O)CCl)CC2 (configuration not stated)	74	90	17*	7	92	7	0	99	99	101	100	103	RGS-Gao=90*
CC(C)Cn1c(-c2nn(C)cc2Cl)n[nH]c1=S	59*	49*	41	22	45*	4	-1	97	111	97	104	91
Cn1c[n+](C)cc1-c1ccc(/C(N)=N/O)cc1	121	112	145	9	109	3	x	x	x	x	x	x
O=C(COC(=O)c1cccnc1Cl)Nc1nc(-c2ccccc2)cs1	102	101	102	15	100	7	x	x	x	x	x	x
CC(CCc1ccco1)NC(=O)Nc1cccc(F)c1 (configuration not stated)	103	106	108	52	107	10	x	x	x	x	x	x
CCCNC(=O)Cn1sc2nc(C)cc(C)c2c1=O	60	78	16*	x	u	2	0	52*	70*	9.1*	73*	3.9*	RGS-Gao=78*
CCOP(=O)(OCC)C(NC(=O)/C=C/c1ccc(OC)cc1)c1ccccc1 (configuration not stated)	99	99	100	21	100	5	x	x	x	x	x	x
CN(N)C(=S)Nc1ccc(Cl)cc1	104	102	105	8	100	22	x	x	x	x	x	x
Brc1cc(Br)cc(CN2CCSCC2)c1	102	103	105	x	u	6	x	x	x	x	x	x
Oc1[nH]c(N=C2N=c3ccccc3=N2)c2ccccc12	57*	35*	33	x	u	1	-1	102	98	97	101	60
Cc1cc(C(=O)NN)c(Cl)cc1Cl	27*	21*	13*	x	u	0	2	111	107	107	105	107
SMILES	RGS8-Gao	RGS4-Gao reg	RGS16-Gao	GSH bead fluor	RGS7-Gao	Avidin fluor	Avidin counter	RGS8-Gao single	RGS7-Gao single	RGS16-Gao single	RGS4-Gao single	RGS19-Gao single	others
COc1cc(C(=O)N/N=C/c2ccccn2)cc(OC)c1OC	13*	20*	12*	11	u	0	-2	101	105	101	102	107
Cc1ccc(S(=O)(=O)CC(=O)Nc2ccc(F)c(F)c2F)cc1	9.2*	-12*	-6.7*	x	u	-2	-1	101	101	99	101	97
Cc1nc2ccc(F)cc2cc1C(=O)Nc1cccc(Cl)c1C	100	96	103	19	94	3	x	x	x	x	x	x
NC(=O)CSc1nnc(-c2ccco2)n1N	x	x	x	38	x	x	0	101	98	97	98	101
CCc1cc(=O)[nH]c(-n2[nH]c(-c3ccccc3)cc2=O)n1	102	101	104	13	103	14	x	x	x	x	x	x
CN1C(=O)N(CN2CCCCC2)C2C1N(C)C(=O)N2CN1CCCCC1 (configuration not stated)	154*[activator]	127	549	22	123	4	x	x	x	x	x	x	RGS-Gao=127*
COCCCNC(=O)c1ccc2c3c(onc13)-c1ccccc1C2=O	60	43*	31	x	u	3	0	69*	64*	68*	94	42*
